# Among all 310,000 compounds or so, about 14,000 (4.5%) showed an effect of 50% or more. The effect is printed as a negative number. This excerpt belongs to a sample that is enriched for strong results.
# Molecular target: human ether-à-go-go-related gene (hERG) potassium channel (human, UniProt Q12809)
# Assay: primary screen, population patch clamp on CHO cells stably expressing hERG; higher = less effect of the substance
# 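Also: peak tail current of the secondary pulse compared with the same well before compound.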
# human ether-à-go-go-related gene (hERG) potassium channel, sequence (Q12809 whole entry, looked up): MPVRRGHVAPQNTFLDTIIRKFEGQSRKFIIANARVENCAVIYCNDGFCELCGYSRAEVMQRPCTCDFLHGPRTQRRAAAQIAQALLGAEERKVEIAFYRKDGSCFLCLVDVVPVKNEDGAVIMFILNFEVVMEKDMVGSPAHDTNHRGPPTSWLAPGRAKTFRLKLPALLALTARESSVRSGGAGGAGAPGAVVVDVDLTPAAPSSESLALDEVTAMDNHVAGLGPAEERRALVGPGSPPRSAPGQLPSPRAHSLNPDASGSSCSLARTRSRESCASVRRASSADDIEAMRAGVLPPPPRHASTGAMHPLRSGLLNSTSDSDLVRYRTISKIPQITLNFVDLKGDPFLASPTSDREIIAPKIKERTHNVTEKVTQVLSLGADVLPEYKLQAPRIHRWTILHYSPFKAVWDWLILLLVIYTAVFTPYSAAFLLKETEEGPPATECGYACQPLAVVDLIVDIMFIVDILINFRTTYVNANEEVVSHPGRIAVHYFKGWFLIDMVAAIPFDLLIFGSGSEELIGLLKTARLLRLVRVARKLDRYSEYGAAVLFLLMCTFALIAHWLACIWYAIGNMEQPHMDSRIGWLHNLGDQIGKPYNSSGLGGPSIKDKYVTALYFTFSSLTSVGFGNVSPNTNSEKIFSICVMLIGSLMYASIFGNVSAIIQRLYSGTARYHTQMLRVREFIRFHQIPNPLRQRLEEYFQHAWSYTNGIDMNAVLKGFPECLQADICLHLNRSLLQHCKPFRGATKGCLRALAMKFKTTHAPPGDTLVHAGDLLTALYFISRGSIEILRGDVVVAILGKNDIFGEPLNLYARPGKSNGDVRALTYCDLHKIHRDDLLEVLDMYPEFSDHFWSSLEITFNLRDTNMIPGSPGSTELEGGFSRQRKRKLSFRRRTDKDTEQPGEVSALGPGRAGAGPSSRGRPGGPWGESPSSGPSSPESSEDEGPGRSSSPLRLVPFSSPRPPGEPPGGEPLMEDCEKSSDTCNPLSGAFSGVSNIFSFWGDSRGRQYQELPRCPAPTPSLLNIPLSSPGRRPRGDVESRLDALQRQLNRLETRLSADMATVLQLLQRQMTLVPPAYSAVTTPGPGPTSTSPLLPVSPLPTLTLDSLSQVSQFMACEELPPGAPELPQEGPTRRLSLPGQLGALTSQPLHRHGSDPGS
row,Structure (SMILES),"hERG current change (%, negative = inhibition) at 10uM"
1,CCOc1ccc(NC(=O)CSc2ccc3nnc(-c4cccnc4)n3n2)cc1,-54.7%
2,CCC1CCCCN1C(=S)NC1CCCCC1 (stereo not drawn),17.2%
3,O=C1CC(c2ccccc2)CC(O)=C1C=NCCN1CCNCC1 (stereo not drawn),9.28%
4,COc1ccc(CCNC(=O)Cn2cnc3c(cnn3-c3ccccc3Cl)c2=O)cc1OC,-1.24%
5,Cl.O=S(=O)(NCC(c1ccco1)N1CCCCC1)c1cccc(C(F)(F)F)c1 (stereo not drawn),-57.7%
6,O=C(Nc1ccccc1N1CCN(C(=O)c2ccc(Cl)cc2)CC1)c1ccc2c(c1)OCO2,-46.8%
7,Cc1cc(C)c(CN2CCCC(CNC(=O)c3ccc(F)cc3)C2)c(-n2cccn2)c1 (stereo not drawn),-75.6%
8,CCCc1nc(SCC(=O)Nc2nnc(SCC)s2)c2c(=O)n(C)c(=O)n(C)c2n1,3.68%
9,COc1ccc(-c2nc(CN3CCC(C(=O)N4CCOCC4)CC3)c(C)o2)cc1OC,-6.54%
10,Cc1ccc(Oc2ccccc2/C=C/C(=O)O)cc1,14.6%
11,CCN(CC)S(=O)(=O)c1ccc(S(=O)(=O)N2CCCC2C(=O)O)cc1 (stereo not drawn),-0.323%
12,CCOC(=O)Cc1c(C)nc2c(-c3ccccc3OC)c(C)nn2c1C,-22.7%
13,COc1ccc(N2CCN(C(=O)CSc3ncnc4c3cnn4-c3ccccc3C)CC2)cc1,10.8%
14,O=c1c2ccccc2[nH]c(=S)n1CCN1CCCC1,-19.1%
15,O=C(CN1CCN(S(=O)(=O)c2ccccc2)CC1)Nc1ccccc1Cl,-6.93%
16,Cc1ccc(-n2c(SCC(=O)Nc3cc(S(=O)(=O)N4CCOCC4)ccc3Cl)nc3ccccc3c2=O)cc1,2.71%
17,CCC1Sc2ccccc2N(CC(=O)NC2CC2)C1=O (stereo not drawn),7.59%
18,C=CCNc1sc(C(=O)C(C)(C)C)c(N)c1C#N,5.11%
19,CCC(=O)Nc1ccc(NC(=O)CSc2nnc(-c3ccco3)n2CC)cc1,8.22%
20,CCC(=O)Nc1ccc2c(c1)nc(CCN1CCC(C)CC1)n2C,1.48%
21,COc1ccc(-c2ccnc3c(C#N)cnn23)cc1,6.06%
22,O=C(CCN1CCN(CC(=O)Nc2ccccc2F)CC1)Nc1ccccc1F,-65.4%
23,COC(=O)c1ccccc1NC(=S)NC(=O)c1ccc2c(c1)OCO2,32.6%
24,CCc1ccccc1OCCCN1CCCC1.O=C(O)C(=O)O,-17.6%

row,Structure (SMILES),"hERG current change (%, negative = inhibition) at 10uM"
1,CCc1nc2ccccc2n1CC(=O)N1CCN(Cc2ccccc2)CC1,-61.5%
2,COc1ccc(CCNCc2ccccc2)cc1.O=C(O)C(=O)O,-23.9%
3,C=CCn1c(SCc2nc3c(c(=O)[nH]c(=O)n3CCCC)n2CCC)nnc1-c1ccccc1,-60.5%
4,O=C(c1ccc(Cl)cc1Cl)c1ncc(C(F)(F)F)cc1Cl,-10.1%
5,CCCCN(C)C(=S)Nc1ccc(Oc2ccccc2)cc1,-2.38%
6,COc1ccc(-c2cc(=O)oc3cc(OC(C)C(=O)O)ccc23)cc1 (stereo not drawn),6.26%
7,O=C(COC(=O)c1ccccc1C(=O)N1CCN(c2ccccc2)CC1)Nc1ccccc1,-25.8%
8,COc1ccc(OC)c(N(CC(=O)Nc2ccc3c(c2)OCCO3)S(C)(=O)=O)c1,9.64%
9,CC[C@@H]1CC=C[C@H]2[C@H]1C(=O)N(Cc1ccccc1)[C@H]2c1ccc(OC)c(Cl)c1,10.6%
10,NC(=O)c1sc2nc(-c3ccccc3)ccc2c1N,18.7%
11,C=C(C)C1CC=C(CN2CCC(O)CC2)CC1 (stereo not drawn),-6.28%
12,O=C(Nc1ccc(O)cc1)C1CCCN1S(=O)(=O)c1ccc(F)cc1 (stereo not drawn),-1.44%
13,CC(C)CCNC(=O)[C@H](Cc1ccccc1)N1Cc2ccccc2C1=O,-11.6%
14,O=C(O)/C=C/c1ccccc1Oc1ccc(Cl)cc1Cl,-8.85%
15,CCOc1cccc2sc(N(CCN(C)C)C(=O)CCS(=O)(=O)c3ccccc3)nc12.Cl,-23.5%
16,Cc1ccc(C)c(N2CCN(C(=O)CCCn3ncn4c(cc5occc54)c3=O)CC2)c1,-63.4%
17,CN(C)CCNC(=O)c1ccccc1-c1cc2ccccc2c(=O)o1,-54.6%
18,CC(C)=CCCC(C)CN1CCC(n2nccc2NC(=O)c2ccccc2)CC1 (stereo not drawn),-69.6%
19,Cc1ccc(N(CC(O)CN2CCCC2)S(=O)(=O)c2ccccc2)cc1 (stereo not drawn),-68.2%
20,COc1ccc(C(=O)Nc2cc([N+](=O)[O-])ccc2N2CCN(C)CC2)cc1,-30.3%
21,O=C(Cn1cnc2c(nnn2Cc2ccccc2F)c1=O)N1CCN(c2ccccc2)CC1,-31.2%
22,O=C(CSc1ccccc1)NCC1(N2CCCCC2)CCCCC1,-0.798%
23,COc1ccccc1CNC(=O)C(NC(=O)C1CCCCC1)C(C)C (stereo not drawn),1.84%
24,O=C1NCCN1CCNS(=O)(=O)c1cc(C(F)(F)F)cc(C(F)(F)F)c1,17.2%
